Test results published in PubChem BioAssay (NCI).
The panel holds about 79,000 compounds, 15% with a hit somewhere; the sample as a whole holds those more often. Unmarked numbers belong to inactive results. The source made the active and inactive calls. No stated cut-off is given here; in the data, active means growth inhibition above about 70%; inactive means the rest.

Key:
[1] = NCI Yeast Anticancer Drug Screen. Data for the rad50 strain (AID 155);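 further: 0% = growth of vehicle-only cultures of the same strain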; settings: S. cerevisiae rad50 strain growth inhibition; at 50.0 µM; stronger effect = higher value
Summary of the method: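 DNA repair mutant yeast, compound exposure, growth read-out; inhibition is taken relative to vehicle.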

[2] = NCI Yeast Anticancer Drug Screen. Data for the mec2-1 strain (AID 157); settings: S. cerevisiae mec2-1 strain, at 50.0 µM, stronger effect = higher value
Summary of the method: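 Mutant yeast (mec2-1) grown with compound; growth inhibition relative to vehicle control reported.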

[3] = NCI Yeast Anticancer Drug Screen. Data for the sgs1 mgt1 strain (AID 161);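 further: 0% = growth of cultures given vehicle only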; settings: S. cerevisiae sgs1 mgt1 strain, at 50.0 µM, stronger effect = higher value
Summary of the method: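 Compounds are added to genetically altered yeast, and growth is compared with cultures given vehicle alone to give percent inhibition.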

[4] = NCI Yeast Anticancer Drug Screen. Data for the cln2 rad14 strain (AID 165);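 further: 0% = growth equal to vehicle treated cultures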; settings: S. cerevisiae cln2 rad14 strain, at 50.0 µM, stronger effect = higher value
Summary of the method: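 Readout is yeast growth inhibition versus vehicle-treated controls, using a strain with cln2 and rad14 alterations exposed to compound.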

[5] = NCI Yeast Anticancer Drug Screen. Data for the bub3 strain (AID 167); settings: S. cerevisiae bub3 mutant strain, at 50.0 µM, stronger effect = higher value
Summary of the method: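 In this screen, a yeast mutant lacking normal mitotic checkpoint function is challenged with compound. Relative growth versus vehicle gives the inhibition value.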

[6] = NCI Yeast Anticancer Drug Screen. Data for the mlh1 rad18 strain (AID 175); settings: S. cerevisiae mlh1 rad18 strain growth inhibition; at 50.0 µM; stronger effect = higher value
Summary of the method: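 Genetically defined yeast (DNA repair-deficient) exposed to compounds; growth inhibition determined relative to vehicle.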

| SMILES | growth inhibition [1] | growth inhibition [2] | growth inhibition [3] | growth inhibition [4] | growth inhibition [5] | growth inhibition [6] |
| --- | --- | --- | --- | --- | --- | --- |
| Cc1cc(C)c(N)c(C(=O)O)c1 | -46.5% | -34.6% | -39.8% | -16.1% | -47% | -15.9% |
| CN=C(N/N=C/c1ccccc1)N(C)C | 5.95% | 11.1% | -5.35% | -3% | 23.9% | 10.4% |
| CCNS(=O)(=O)c1ccc2c(c1)nc(C)n2CC | 16.4% | -27.6% | -3.5% | 13.1% | 23.6% | 11.5% |
| COc1ccc(NC2CC(C)N(C(=O)c3ccccc3)O2)cc1 (stereo unspecified) | -42.1% | -37.2% | -19.1% | 12.3% | -21.6% | -19.2% |
| CC(=O)/C(=N\N=C(N)N)c1ccccc1 | -25.4% | -28.8% | -19.6% | 19.8% | 18.1% | 4.5% |
| CC(C)(C)/C=N/Nc1ccc([N+](=O)[O-])cc1[N+](=O)[O-] | 26.4% | 15.1% | -0.05% | -40.2% | 11.7% | -13.3% |
| N#CCCNc1ccc2c(c1)Cc1ccccc1-2 | 1.65% | 3.4% | 18.6% | -14.2% | 12.4% | -27.5% |
| COc1ccc(CN2CCCN(Cc3ccc(OC)cc3OC)C2c2cc(OC)ccc2OC)c(OC)c1 | -0.85% | -0.85% | 1.3% | 10.5% | -1.85% | -0.4% |
| O=C(O)c1ccc(Cl)cc1CC(Cl)(Cl)Cl | 3.55% | 25.5% | 15.1% | 24.5% | 21.1% | 17.1% |
| Nc1cccc(C(=O)O)c1C(=O)O | 19.7% | 15.7% | 25% | -1.7% | -4.2% | 20.9% |
| c1ccc(C2=NOC3C4CCC(C4)C23)cc1 (stereo unspecified) | -37.6% | -20.4% | -28.4% | -21% | -8.85% | -20.1% |
| NNC(=O)c1cccc2c1Oc1ccccc1S2 | 21.5% | -12.9% | 10.9% | -63.9% | -11.9% | 25.1% |
| CC1(C)C2=CCCC(=O)[C@@]2(C)CC[C@@H]1O | -4.15% | 4.65% | -4.9% | -26.1% | 1.55% | 3.35% |
| CS(=O)(=O)Nc1cccc(C(=O)NN)c1 | -8.1% | -16.2% | -3.4% | -11.3% | -11.7% | 14.4% |
| CC1=Nc2nc(=N)nc3cccc(n23)N1 | -3.55% | -6.55% | -7% | -6% | -7.7% | 5.95% |
| COc1ccc(CCN=C2CCC(C(=O)NCCc3ccc(OC)c(OC)c3)N2)cc1OC (stereo unspecified) | -12.9% | -18.9% | 2.6% | -1.3% | -20.5% | -4.25% |

| SMILES | growth inhibition [1] | growth inhibition [2] | growth inhibition [3] | growth inhibition [4] | growth inhibition [5] | growth inhibition [6] |
| --- | --- | --- | --- | --- | --- | --- |
| CN=CN(C)c1c2ccccc2nc2ccccc12 | 5.6% | -11.3% | -5.05% | 10.7% | 9.75% | -1.25% |
| CC(=O)OC1CC(n2cc(C)c(=O)[nH]c2=O)OC1COP(=O)(N1CC1)N1CC1 (stereo unspecified) | -9.25% | -1.25% | -2.8% | -6.1% | -22.6% | -3.95% |
| O=c1c2n[nH]nc2nc2n1CC(c1ccccc1)S2 (stereo unspecified) | -73.7% | -77% | -15.6% | -3.2% | -16.2% | -20.9% |
| CC(=O)Nc1cccc(OCOc2ccc([N+](=O)[O-])cc2)c1 | -4.65% | 20.3% | 30.4% | -2.6% | 22.6% | 40.8% |
| O=CNc1ccc(S(=O)(=O)c2ccc(NC=O)cc2)cc1 | 4.05% | -35.7% | 4.75% | 26.6% | 9.9% | -18.1% |
| COc1ccccc1/C=C(\S)C(=O)O | -18.9% | -6.9% | -19.3% | -43.5% | -12.7% | 8.45% |
| Cc1c2ccccc2c(CN2CC(O)CC2C(=O)O)c2ccccc12 (stereo unspecified) | 70.6% (active) | 33.2% | 63% | 78.5% (active) | 51.8% | 93.8% (active) |
| O=C(Cl)c1cc2ccccc2c2c(=O)c3ccc4cc5ccccc5cc4c3[nH]c12 | -51.6% | -3.2% | -10.4% | -53.8% | -13.2% | -11.6% |
| CC(C)NC(=O)OCc1c(COC(=O)NC(C)C)c2cccn2c2c1cnn2-c1ccccc1 | -0.9% | 0.6% | -11.2% | -3.7% | 0.15% | 18.3% |
| Cc1ccccc1/C=C/C(=O)c1ccccc1 | 45.2% | 24.6% | 40.8% | 1.8% | 11.4% | 20% |
| CN1C=CC=CC1=C1C(=O)c2ccccc2C1=O | 26.8% | 12.6% | 17.2% | 35.6% | -2.1% | 23.2% |
| O=C(c1ccccc1)C(O)(c1ccccc1)c1ccccc1 | 37.5% | -18.2% | 3.8% | -31.1% | 22.1% | 0.8% |
| O=[N+]([O-])c1ccc(/C=N\N=C\c2ccco2)cc1 | 1.85% | 16.8% | -4.35% | -50.1% | -9.9% | 4.95% |
| CCCCNC(=O)C(CCCC)C(CCC)(CCC)CCCC (stereo unspecified) | -21.4% | -13% | -16.5% | -35.8% | 55.3% | 3.55% |
| Cc1ccc(-c2c3nc(c(-c4ccc(C)cc4)c4ccc([nH]4)c(-c4ccc(OCC5COC(C)(C)O5)cc4)c4nc(c(-c5ccc(C)cc5)c5ccc2[nH]5)C=C4)C=C3)cc1 (stereo unspecified) | -58.3% | -32.9% | -50.3% | -23.9% | -40.5% | -66.7% |
